Test results from PubChem BioAssay AID623868 (Vanderbilt High Throughput Screening Facility, 2012).
In all, about 2,100 compounds went through this assay and about 760 (36%) were called active. Not all results are given here. Unmarked numbers belong to inactive results.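 Rule for the calls: active = thallium-flux fluorescence traces judged by eye to show enhanced or reduced glutamate response, manual score 1 or -1, so both directions (some results past the limit were not filed as active); inactive = the rest, including fluorescent or raised-baseline compounds.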

Experiment: non-GIRK thallium flux modulation in mGlu8 cells, confirmation, counter-screen for GIRK activator project, cell-based, HEK-293 rmGlu8, no GIRK (AID 623868);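 note: extra codes mark interference with 3 for fluorescent and 4 for baseline rise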
Settings: thallium flux fluorescence, at 10 µM, actives lie on both sides, codes: 1 enhancer, -1 blocker, 0 none, thallium stimulus containing EC20 glutamate

| Compound | manual score |
| --- | --- |
| O=C(c1ccccc1CCc1ccccc1)N1CCN(c2ccccn2)CC1 | 0 |
| CCOC(=O)c1c(C)[nH]c(=S)c(C#N)c1-c1ccc(Cl)cc1 | 0.5 |
| CCC(C)c1ccc(NC(=S)Nc2ccc(OC)c(OC)c2)cc1 (configuration not stated) | 0 |
| CCCOC(=O)NC(CC)COC(=O)Nc1cccc(C)c1C (configuration not stated) | 0 |
| COc1ccc(C(=O)NC(=S)N2CCCCC2)cc1 | 1 (active) |
| Cc1ccc(C2c3c(oc4ccc(Cl)cc4c3=O)C(=O)N2CCCN2CCOCC2)o1 (configuration not stated) | 1 (active) |
| COc1ccc(N2CCCn3c2nc2c3c(=O)n(Cc3ccccc3F)c(=O)n2C)c(OC)c1 | -1 (active) |
| CSC1=N/C(=C\c2ccc(Br)o2)C(=O)S1 | 0 |
| CCCCOc1ccc(C(=O)OC2CC(C)N(C)CC2C)cc1 (configuration not stated) | 0 |
| Cc1cc(-c2n[nH]c(=S)n2/N=C/c2ccc(Br)s2)n[nH]1 | 1 (active) |
| Clc1ccc(Cc2ccc(SCc3ccccc3)nn2)c(Cl)c1 | 0 |
| Cc1ccc(C(=O)NNC(=S)NC(=O)c2ccc(Cl)cc2Cl)cc1 | 1 (active) |
| COc1ccc(C(=O)CC(=O)C(=O)NCCc2cccc(C)c2)cc1 | 0.5 |
| Cc1ccc(NC(=S)c2nc3ccccc3[nH]2)c(C)c1 | 1 (active) |
| C=CCSc1nc2sc3c(c2c(=O)n1CC)CCc1ccccc1-3 | 1 (active) |
| COc1ccc(Nc2nnc(Cc3ccccc3)c(=O)[nH]2)c(OC)c1 | 0 |

| Compound | manual score |
| --- | --- |
| COC(=O)c1ccc(NC(=O)CSc2nnc(COc3ccccc3)n2C)cc1 | 3 |
| S=C(NCc1cccs1)Nc1cccc(Cl)c1 | 0 |
| CCC(CC)c1nnc(NC(=O)c2ccc3ccccc3n2)s1 | 1 (active) |
| C=COCCNC(=O)Nc1ccc(Cl)c(Cl)c1 | 0 |
| Cc1cnc(NC(=O)COc2ccccc2Cl)s1 | 0 |
| Cc1ccc(-c2cc(-c3ccccc3)[nH]c(=S)c2C#N)cc1 | 1 (active) |
| O=C(c1ccccc1Oc1ccccc1)N1CCN(c2ccccc2)CC1 | 0 |
| CSc1ccccc1C(=O)Nc1cccc(C(C)=O)c1 | 0 |
| COc1ccc(NC(=O)CSc2nnc(-c3ccccn3)n2Cc2ccco2)cc1OC | 0 |
| COC(=O)c1sc(N2C(=O)C(O)=C(C(=O)c3ccc(C)o3)C2c2ccc(F)cc2)nc1C (configuration not stated) | -1 (active) |
| COc1cccc2[nH]c3c(N4CCCC(C)C4)ncnc3c12 (configuration not stated) | 0 |
| CC(C)(C)C(=O)NC(=S)NNC(=O)c1sc2ccccc2c1Cl | 1 (active) |
| CC1Cc2nc(SCC(=O)Nc3nc4ccccc4s3)n(C)c(=O)c2S1 (configuration not stated) | -1 (active) |
| S=c1[nH]nc(-c2ccco2)n1/N=C/c1ccc(Cl)cc1Cl | 1 (active) |
| CN1CCN(C(=O)c2sc(=S)n(-c3ccccc3)c2N)CC1 | 0 |
| Fc1ccc2nc(Nc3nc4c(F)cc(F)cc4s3)sc2c1 | 1 (active) |
